This passage reports PBM binding z-score results from the supplement of paper PMC6555819.

This test deals with VDR:RXRa (NR concentration 270 nM, RXRa partner concentration 90 nM). Nature of the test: PBM binding z-score (relative to random genomic background probes); higher = stronger binding; sequences stand for … in GC…GCGATTGACAGCGTAGAATGAAGG
The protocol: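 Protein-binding microarray (Agilent 4x180K custom design, double-stranded 60-nt probes: 5' GC cap, 34-nt variable region, 24-nt constant primer region; full probe sequence given). Purified or IVT nuclear receptor:RXRα heterodimers (3:1 NR:RXRα, mostly 270:90 nM) or homodimers were incubated for 1 h in PBS with 2% milk and no ligand, then detected with Alexa488 antibodies. Fluorescence from o1-orientation probes (~5 replicates averaged) was converted to z-scores against 500 random hg19 background probes. Variable regions are seed direct-repeat (DR0–DR5) sites, all their single-nucleotide variants and half-site ablations.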
On to TCGAGTAGGTTAGGGACATTCAGAATGGCGTCGA, for which the PBM binding z-score was -0.0636. The sequence CCTAGTTGGTCAAGGTCACAAACGCTATAGGTAC had a PBM binding z-score of 3.73. The same measure for GGAACGAGGGCAAAGTTGATAGCCTCTGTCGACG: 0.981. In the case of CCTTACGGATCACTGACAGGTTATAGCATTTGGA, the PBM binding z-score turned out to be 0.456. The same measure for TCATATAGGTACACAGGTGAAAGTCCGTAAGTTA: 1.32; for AGTCAAAGTTCAGGACGTGGTAACGTAAAGCACG: 2.12. The same measure for CCTTACGGGTCACTGACAGTTTATAGCATTTGGA: 4.21; for CAGCCTAGGTCAGGGCCACTATAGGAGGAACGTT: 0.305. Consider TCTTGTAGATCAGCAGGTTATGAAAGCTGGCCAA, for which the PBM binding z-score worked out at 0.359. Turning to CAAACTAGGTCACGAAAGGTCAAACTCGAATGAC, the PBM binding z-score came to 7.13. The same measure for CCGAGTAGGTTATGGGGCATTCAAGCAACGGTGA: -0.183; for TCATATAGGTAAAGGTGAAGGTCGAACGATATGA: 1.63. Under CAAACTAGGGCAAGGTCAAAGTCGGTTTGTGCCA stands 4.44; under CCGACTGGGGAAGAAAGGTTACCATACCATCCGG, 0.522. The same measure for TCTCGGAGGACACGAAGTTCAGAGCTTTCCAGAG: 2.63. Consider CAAACTAGGTCAAGGGTCAAAGTCGAGCCAACCA, for which the PBM binding z-score is 5.5. Under CGTAGTTGGTCAGGAGGTCACACACCGGATATGA stands 3.86; under AGAATGAGGTTACCATAGATCAGGGAAACGCTTG, 0.941; under TCGAGTAGGTTAGTCGGGGCATTGAGCCAACATA, 1.89. In the case of ACTATTAGTTGACCTAGGGCAACCGATACGACGC, the PBM binding z-score came out at 1.96. Under CCAGACAGGTGAGAAGTTAACTCAGCCTCGATTA stands -0.0797. Under CCTACTGTGCCACGAAAGGTCATTGATTCAGTGA stands 4.38; under GGTACAGGGTCAGCTAGAGGCCAGAGTATGGAAA, 3.29.

GCTAGTTGGTCAGTAAAAGTTCACACACCGGTCG: the PBM binding z-score worked out at 2.55. In turn, TGTCAAAGTTCAAAGCTAACGTAAGTATCCACAC had a PBM binding z-score of 4.16. Under TAGCCTAGGTTAGATCGGGCCAGTATACGCTATA stands -0.4; under AGAACGAGGGAACGCTGAGTTGATAGCAGAGTAG, -0.0908. For the sequence AGCATGAGGTTAAGATCAGGGAAACAGAATACAT, the PBM binding z-score was 1.36.

On to CGTCCAAGGTCAGAGAGGTCAGTGAGTGCCGAGT, for which the PBM binding z-score was 7.44.

For the sequence TCTTGTAGATCAATAGAGGTGAAGAAAGTGCGCT, the PBM binding z-score worked out at 0.991. The same measure for ACAGACAGGTAAGTGAAGGTAACTCAGCTGGACG: -0.31; for AGAACGTGGGCACGCTGAGTTGATAGCAGAGTAG: -0.467. The same measure for ATATGTAGGTTATCGGCTCATTCAGTTTGCGCAT: 0.802; for AACGAAAGGTCGAGGTGAGTATAGAGAAAGGGAA: 2.85. The sequence GATACAGGCTCAGCTAGAGGCCAGAGTATGGAAA showed a PBM binding z-score of -1.02. Under CGAACTAGGTCAAGGACCGTGAATCTCCGCACGC stands 0.799; under TAGCCTAGGTCATTGGGCCAGTCTAGTACGCATC, 1.98. As to ATATGTAGGTTAAGGGACATTCAGGTTGGTTCGC, the PBM binding z-score is 1.07. As for ACTCTTAGTTGAGACGAGGGCAACCGATAGGTTG, the PBM binding z-score is 0.492. The same measure for CATACAGTGTCAGCTAGGCCAGAGTAGGGACGGC: -0.152.
